# Compound activity from PubChem.
# IMPase inh = cell-permeable inhibitors of inositol monophosphatase (IMPase); inhibition (IP1 accumulation), % at 46.1 µM; P97697; CHO-M1 cells, IP1 accumulation, HTRF TR-FRET ratio; 120,000 tested, under 10 active; AID 901; active = well fitted curve in the direction sought with a large enough effect in the signal ratio, not every such curve was filed as active; inconclusive = small, poorly fitted or top-dose-only effect, or a change in a side signal; inactive = no such curve, though single readings can be large or run the other way; the % refers to the signal ratio;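 note: cells stimulated with carbachol in lithium chloride buffer; higher means more IMPase inhibition seen as more IP1 and lower FRET ratio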
# Target sequence (P97697 whole entry, looked up): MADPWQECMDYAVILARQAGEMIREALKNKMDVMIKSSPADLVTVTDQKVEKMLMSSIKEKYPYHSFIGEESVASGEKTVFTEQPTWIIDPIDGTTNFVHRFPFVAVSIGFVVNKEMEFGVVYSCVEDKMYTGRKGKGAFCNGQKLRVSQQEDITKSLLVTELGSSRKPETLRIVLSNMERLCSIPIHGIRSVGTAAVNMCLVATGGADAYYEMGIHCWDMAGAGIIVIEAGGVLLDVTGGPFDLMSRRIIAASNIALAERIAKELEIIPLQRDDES
#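 CHO-M1 cells (CHO stably expressing M1 receptor), compound up to 46 uM final, stimulated with carbachol (50 uM as added) in buffer with 50mM LiCl, pH 7.4, 30 min at 37C. Cytosolic IP1 read by TR-FRET; AC50 from Hill fits.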
# IMPase Li inh = membrane-permeable IMPase blocker, potentiated with lithium; Potency, µM (titrated, usually from 59.4 µM), hits mostly inhibitors; CHO-M1 cells, IP1 TR-FRET (IP-One), carbachol + lithium; actives 0.35% (n = 210,000);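 note: IP1 builds up when IMPase is blocked and the TR-FRET signal falls; nearly all actives have a fitted effect of over 50% in size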
#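 Test compounds were applied to CHO-M1 cells previously cultured for 16–30 h at 2000 per well. A small lithium amount accompanied them; after 30 min at 37C, IP1 was quantified by TR-FRET.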
# 12-hLO inh = 12-hLO (ALOX12) enzyme inhibition; P18054; purified 12-hLO, xylenol orange hydroperoxide absorbance; actives 0.12% (n = 150,000); Potency, µM (doses to about 57.1 µM), actives largely listed as inhibitors; AID 1452; note: nearly all actives have a fitted effect of over 55% in size
#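 Xylenol orange chromogenic assay: hydroperoxide from 12hLO oxidises Fe(II), giving red-shifted Fe(III)-XO absorbance. Conditions: 150 nM enzyme, 40 uM arachidonic acid, 25 mM Hepes pH 7.0, 0.01% Triton X-100, 30 min, room temperature.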
# PNC assembly inh = inhibitors of perinucleolar compartment assembly | actives 3.1% (n = 140,000) | activity change (PNC), negative = inhibition, % at 10 µM | PC3M PTB-GFP, PNC prevalence imaging, 16 h; active compounds read low;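 active = readout at or below -70, meaning at least 70% loss of cells showing the perinucleolar compartment, a nuclear body marking cancer cells; inconclusive = readout between -30 and a set limit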
#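 Compounds are pinned in duplicate onto adhered PC3M cells stably expressing GFP-tagged PTB and incubated 16 h at 37 C. Cells are then fixed, nuclei stained with Hoechst, and PNC-positive cells counted.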
# ALOX15B inhib = 15-hLO-2 (ALOX15B) enzyme inhibition. O15296. purified 15hLO-2, xylenol orange hydroperoxide absorbance. Potency, µM (titrated, usually from 57.1 µM), usual class: inhibitors. actives 0.56% (n = 110,000); note: nearly all actives have a fitted effect of over 60% in size
#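 Enzyme 50 nM, AA 45 uM, 25 mM Hepes pH 7.5 + 0.01% Triton X-100; cpd preinc 15 min RT, rxn 90 min RT; stop/detect with 200 uM XO + 300 uM Fe(II) in 50 mM H2SO4, 30 min; A573/A405.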
# Hits are given with their value; i = inactive; ? = inconclusive; nt = no result shown; [ ] = remark or other dose. This excerpt belongs to a sample that is enriched for hits. Unless noted, calls come from the whole dose curve; as a rule, active = well fitted curve in the direction sought with a large enough effect; inconclusive = small, poorly fitted or top-dose-only effect, or another doubt; inactive = no such curve, though single readings can be large; an effect the other way counts as inactive or inconclusive.
SMILES,IMPase inh,IMPase Li inh,12-hLO inh,PNC assembly inh,ALOX15B inhib
CCC(C)C(NC(=O)OC(C)(C)C)C(=O)NC(Cc1ccccc1)C(=O)OC (stereo not given),i,i,i,?,i
COCCN(CCOC)c1cc(C)c(C#N)c2nc3ccccc3n12,i,i,i,-95,i
Cc1oncc1C(=S)Nc1ccccc1,i,i,i,-92,i
CCOc1ccc(N2C(=O)CC(SC(=NC)Nc3ccc(F)cc3)C2=O)cc1 (stereo not given),i,i,i,-100,nt
CCN(CC)CCn1c(-c2ccccc2)nc2c(NC3CCCCC3)nc(C)nc21,nt,i,i,nt,i
Cc1ccc(-c2nnc(COc3cccc(-n4cnnn4)c3)o2)cc1,i,i,i,-103,i
Nc1ccn([C@H]2O[C@@H](COP(=O)(O)O)[C@@H](O)[C@H]2O)c(=O)n1,nt,i,i[11.4 µM],nt,i[11.4 µM]
CC(C)n1c(=NC(=O)c2ccco2)c(C#N)cc2c(=O)n3ccccc3cc21,i,i,i,-82,nt
COc1cc(NS(=O)(=O)c2ccc(NC(=O)c3ccc(Cl)cc3Cl)cc2)nc(OC)n1,i,nt,nt,nt,nt
S=C(Nc1ccccc1)Nc1nc2ccccc2n1CCOc1ccccc1,i,i,20µM,i,?
O=C1/C(=C\c2ccc(-c3ccccc3[N+](=O)[O-])o2)C(c2ccccc2)=NN1c1ccccc1,i,i,i,-86,nt
COc1cc(C2C3CN(C)CC=C3C(C#N)=C(N)C2(C#N)C#N)ccc1OC(C)C (stereo not given),i,i,i,?,i
Cc1cc(OCc2ccc(C(=O)n3cccn3)o2)ccc1Cl,i,i,i,-119,nt
CNC(=O)c1cc2c(n(-c3ccc(C)cc3)c1=O)CC(C)(C)CC2=O,i,nt,nt,nt,nt
COCCN(CCOC)c1nc(C)nc2c1nc(-c1ccccc1)n2CCN1CCCC1,nt,i,i,nt,i
O=C(NCC1CCCCC1)C1CCCN(C(=O)NC2CCCCC2)C1 (stereo not given),i,i,i,i,i
COC(=O)[C@@]1(Cc2ccc(OC)cc2)[C@H]2c3cc(C(=O)N(C)C)n(CCc4c[nH]c5ccc(O)cc45)c3C[C@H]2CN1C(=O)c1ccccc1,nt,i,i,nt,i
O=C(Nc1cccc(F)c1)N1CCCC2(CCN(S(=O)(=O)c3ccccc3)CC2)C1,nt,i,i,nt,i
CCCc1ccc(OCc2nc(-c3ccc(NC(=O)c4ccco4)cc3)no2)cc1,i,i,i,i,?
COc1cc2c(cc1OC)C1=C(C#N)CCC(=O)N1CC2,i,i,i,-100,nt
CCCn1c2c(c(O)c(C(=O)NC)c1=O)CCCC2,i,i,i,i,nt
CC(C)(C)NC(=O)Cn1c(SCC(=O)NC2CCCCC2)nc2ccccc21,i,?,i,-100,i
CN(C(=O)CCc1nc2ccccc2s1)c1ccccc1,i,i,i,-112,i
Cc1ccc(C2CC(=O)Oc3cc(C)c(Cl)cc32)cc1 (stereo not given),nt,i,i[0.00818 µM],nt,i[0.0915 µM]
NC(Cc1ccccc1)=NCC(=O)O,nt,i,i[11.4 µM],nt,i[11.4 µM]
SMILES,IMPase inh,IMPase Li inh,12-hLO inh,PNC assembly inh,ALOX15B inhib
COc1cc(Cl)c(C)cc1NC(=O)CSc1ccc(C)cc1,i,i,i,i,i
O=S(=O)(c1ccc2nc(-c3ccccc3)[nH]c2c1)N1CCN(c2cccc(Cl)c2)CC1,nt,i,i,i,nt
CN(C)CC(=O)N1c2ccccc2CCc2ccc(NC(=O)c3ccc(N)cc3)cc21,i,i,i,-85,i
CC(C)(C)C1CCc2c(sc(NC(=O)c3ccc(Cl)cc3)c2C(=O)NCc2ccco2)C1 (stereo not given),i,nt,nt,nt,nt
COc1cccc(NC(=O)CSc2nnc(-c3cccc(OC(C)C)c3)n2N)c1,i,nt,i,i,i
O=c1c(-c2ccc(Cl)cc2)nc2cnc(N3CCOCC3)nc2n1CCc1ccccc1,nt,i,nt,nt,i
CC12CC3CC(C)(C1)CC(C(=O)NC(=S)N1CCCCC1)(C3)C2,i,i,16µM,i,?
CCc1ccc(NS(=O)(=O)c2ccc3[nH]cc(C(=O)N(C)Cc4ccco4)c(=O)c3c2)cc1,i,i,?,-114.2,i
O=C(Nc1ccccc1N1CCCC1)c1cccnc1,i,i,i,i,nt
CCC(Sc1nnnn1C)C(=O)Nc1ccc(C(C)=O)cc1 (stereo not given),i,i,i,-86.8,i
Clc1ccc(OCc2nn3c(C4CCCCC4)nnc3s2)c(Cl)c1,i,i,i,-82,i
O=C(O)Cn1cnc2scc(-c3cccs3)c2c1=O,i,i,i,i,i
N#Cc1c(-c2ccccc2)cc(-c2ccccc2)nc1SCC(O)CS(=O)(=O)Cc1ccccc1 (stereo not given),i,nt,nt,nt,nt
CC[n+]1c(/C=C2\C=C(C)CC(C)(C)C2)sc2ccccc21,i,i,i,i,25µM
CCCCCSc1nc2c(c(=O)[nH]c(=O)n2C)n1C(C)C,i,i,i,-119.3,nt
CCCCCSc1nc2c(c(=O)[nH]c(=O)n2C)n1C,i,i,i,i,i
CCN1CCCC1CNC(=O)c1csc2c1CCCC2 (stereo not given),i[1.84 µM],i,i,-85,i[11.4 µM]
Cc1nc2cc(C(=O)O)ccc2n1C1CCCCC1,i,i,i,-100.0,nt
CCOc1ccc(CCNc2ccc3nnc(-c4ccccc4)n3n2)cc1OCC,nt,i,i,-119,nt
N=c1n(-c2ccccc2)c(O)cc(=O)n1-c1ccccc1,i,i,i,i,i
Cc1ccc2nc(NC(=O)CSc3ncnc4c3oc3ccccc34)sc2c1,i,?,i,-108,i
O=C(Nc1ccccc1C(=O)N/N=C/c1ccco1)c1ccc(F)cc1,nt,i,i,-86.3,nt
NC(=O)COc1ncn(-c2ccccc2)n1,i,i,i,-112,i
C[C@H]1Cc2c(-c3ccccc3)nc3c(c2CO1)CN(C(=O)NCc1ccco1)CC3,nt,i,i[11.4 µM],nt,nt
CC(=O)Nc1nnc(SCC(=O)NCC2CCCO2)s1 (stereo not given),i,i,i,-100,i
SMILES,IMPase inh,IMPase Li inh,12-hLO inh,PNC assembly inh,ALOX15B inhib
CC(=O)[C@@H]1[C@@H]2C(=O)N(c3ccc(F)c(Cl)c3)C(=O)[C@@H]2C2c3ccccc3C=CN21 (stereo not given in full),i,i,i,i,nt
COCCN(CCOC)c1nc(C)nc2c1nc(-c1ccccc1)n2CCCN(C)C,nt,i,i,nt,i
COc1ccc(-c2nn(-c3ccccc3)cc2/C=N/NC(N)=S)cc1OC,nt,i,?,-111.9,nt
O=C(O)[C@H](C1NCCS1)N1Cc2ccccc2C1 (stereo not given in full),nt,i,nt,nt,nt
C(#Cc1ccc(C#CCN2CCCC2)cc1)CN1CCCC1,i,i,i,-90,i
COC(=O)[C@H](Cc1ccccc1)NC(=O)O[C@H]1C(=O)c2cc(OC)ccc2O[C@@H]1c1ccc(OC)c(Br)c1,nt,i,nt,nt,nt
Cn1c(=O)n(C)c2cc(N3CCCCC3)c(NC(=O)c3ccc(Cl)cc3)cc21,i,nt,nt,nt,nt
